Here are results for 20 molecules from PubChem BioAssay AID504336 (NMMLSC, 2011).

Structures are written as SMILES. Values without a mark were called inactive.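 How the source made its calls: active means compounds whose GFP signal falls below 65% of the DMSO control level; inconclusive means fewer than 70 yeast cells counted in the well; inactive means the rest.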

The experiment in a line: TOR branch reporter RPL19A-GFP response – cell-based, S. cerevisiae, third cherry pick, flow cytometry, confirmation (AID 504336).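 Further: median GFP fluorescence of all gated yeast cells by flow cytometry; ratio of well median fluorescence to plate mean of DMSO wells with DMSO = 100%.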 The following applies: S. cerevisiae RPL19A-GFP strain, 3 h, at 10 µM, stronger effect = lower value. In general terms: Flow cytometry measures light scatter and fluorescence of single cells or particles in a stream.
In the case of `CC(=O)NC(C)c1cc(Cl)c2cccnc2c1O` (stereo not given), the GFP response relative to DMSO is 99.1%. Under `O=C(Nc1cccc(Cl)c1)ON=C1c2ccccc2-c2ccccc21` stands 102%; under `C=CCNc1ncnc2ccc(Br)cc12`, 99.3%; under `O=C(Nc1nc(-c2ccccn2)cs1)c1ccccc1-n1cnnn1`, 98.8%. With `CC(=O)C(Cl)C(=O)Nc1ccccc1` (stereo not given) the figure was 98.8%. `COc1cccc2c(=O)c(C(=O)O)c[nH]c12`: the GFP response relative to DMSO is 98.3%. Regarding `COC(=O)c1cc(=O)c2cccc(OC)c2[nH]1`, the GFP response relative to DMSO is 101%.

With `Oc1c(I)cc(Cl)c2cccnc12`, the GFP response relative to DMSO was 86%. Consider `CC(=O)Nn1cnc2c(c1=O)C1(CCCC1)Cc1ccccc1-2`, for which the GFP response relative to DMSO is 99.3%.

As to `Nc1c(O)ccc2c1C(=O)c1ccccc1C2=O`, the GFP response relative to DMSO was 102%. Under `FC(F)Oc1cccc2cccnc12` stands 95.4%. With `O=C(Nc1cccc2ccccc12)ON=C1CCCCC1` the figure was 101%. For `CC(=O)NCCOc1cccc2cccnc12`, the GFP response relative to DMSO is 102%. With `Cc1nc(Nc2ccc(Cl)cc2)c(C#N)c(=O)[nH]1`, the GFP response relative to DMSO was 102%. For `CNc1nc(C)c([N+](=O)[O-])c(Nc2ccc(OC)cc2)n1`, the GFP response relative to DMSO is 102%.

`COc1ccccc1OCc1cc(C(=O)N2CCN(C)C(c3ccccc3)C2)no1` (stereo not given): the GFP response relative to DMSO is 101%. Turning to `Nn1cnc2c(c1=O)C1(CCCCC1)Cc1ccccc1-2`, the GFP response relative to DMSO is 101%.

`O=C(O)CCCCCNc1ncnc2ccc(Br)cc12`: the GFP response relative to DMSO was 99.8%. Turning to `CNc1cccc2c1C(=O)c1ccccc1C2=O`, the GFP response relative to DMSO was 102%. Under `Cc1cc(C)c2ccc(N)nc2c1O` stands 101%.
